Reference: PubChem BioAssay (EPA / NIEHS)
Records with an inconclusive call do not appear. Activity calls are given as the source filed them. How the source made its calls, unless noted: active means hit-call score of the fitted dose curve at least 0.9, where 1 is the maximum; inconclusive means response in the unintended direction; inactive means score below 0.9.

Assays:
[1] = Tanguay_ZF_120hpf_OTIC_legacy: (Legacy) Oregon State University Tanguay Lab 120 Hour Post-fertilization zebrafish Assay for Otic Vesicle Malformation (AID 2283639)
Summary of the method: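 Tropical 5D wild-type zebrafish embryos were exposed statically in sealed, foil-covered plates at 28C until 120 hpf, with 0.64% (vol/vol) DMSO final. Otic vesicle malformation was scored present/absent by brightfield microscopy, with DMSO as baseline.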

[2] = Tanguay_ZF_120hpf_PE_legacy: (Legacy) Oregon State University Tanguay Lab 120 Hour Post-fertilization zebrafish Assay for Pericardial Edema (AID 2283640)
Summary of the method: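 Read-out is the presence or absence of pericardial edema at 120 hpf under brightfield, with gain of signal fitted against DMSO controls. Larvae (5D wild-type) were statically exposed at 28C with 0.64% final DMSO.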

[3] = Tanguay_ZF_120hpf_BRAI_legacy: (Legacy) Oregon State University Tanguay Lab 120 Hour Post-fertilization zebrafish Assay for Brain Malformation (AID 2283641)
Summary of the method: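 Brain malformation in Tropical 5D zebrafish was recorded as a binary endpoint after static compound exposure from early development to 120 hpf at 28C. Activity was analysed against DMSO as negative control.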

[4] = Tanguay_ZF_120hpf_SOMI_legacy: (Legacy) Oregon State University Tanguay Lab 120 Hour Post-fertilization zebrafish Assay for Somite Malformation (AID 2283647)
Summary of the method: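 5D WT zebrafish; chorion removed 4 hpf; 1 embryo/well from 6 hpf; static exposure to 120 hpf, 28C, 0.64% DMSO final. Endpoint: somite malformation, binary, brightfield. Mortality excluded.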

[5] = Tanguay_ZF_120hpf_PFIN_legacy: (Legacy) Oregon State University Tanguay Lab 120 Hour Post-fertilization zebrafish Assay for Pectoral Fin Malformation (AID 2283648);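 further: each larva judged yes or no for fin defect by brightfield with dead larvae skipped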
Summary of the method: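 5D WT zebrafish; pronase dechorionation 4 hpf; 1 embryo/well at 6 hpf; static exposure to 120 hpf, 28C, sealed, foil-covered; final DMSO 0.64% v/v; 5 uM trimethyltin chloride positive control; fin defect scored yes/no.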

[6] = Tanguay_ZF_120hpf_CFIN_legacy: (Legacy) Oregon State University Tanguay Lab 120 Hour Post-fertilization zebrafish Assay for Caudal Fin Malformation (AID 2283649)
Summary of the method: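 Embryos were collected from Tropical 5D wild-type adults and dechorionated at 4 hpf. At 6 hpf each was exposed, one per well, at 0.64% DMSO and 28C. At 120 hpf fin morphology was scored; dead embryos were excluded.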

[7] = Tanguay_ZF_120hpf_PIG_legacy: (Legacy) Oregon State University Tanguay Lab 120 Hour Post-fertilization zebrafish Assay for Pigmentation Malformation (AID 2283650)
Summary of the method: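 Pronase dechorionation at 4 hpf; embryos plated at 6 hpf, one per well; static exposure, sealed and foil-covered, 28C, to 120 hpf; pigmentation read by brightfield, binary; DMSO 0.64% baseline, 5uM trimethyltin chloride positive control.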

[8] = Tanguay_ZF_120hpf_SWIM_legacy: (Legacy) Oregon State University Tanguay Lab 120 Hour Post-fertilization zebrafish Assay for Swim Bladder Malformation (AID 2283654);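 further: swim bladder malformation in each larva scored yes or no under brightfield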
Summary of the method: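 Embryos lacking chorions were exposed individually and statically to test chemical from 6 to 120 hpf at 28C, with 0.64% DMSO as vehicle. At 120 hpf, swim bladder malformation was recorded as present or absent by brightfield microscopy.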

[9] = Tanguay_ZF_120hpf_TRUN_legacy: (Legacy) Oregon State University Tanguay Lab 120 Hour Post-fertilization zebrafish Assay for Truncated Body (AID 2283655)
Summary of the method: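 5D wild-type larvae; pronase dechorionation; static exposure 6→120 hpf, 28C; DMSO 0.64% final; 5uM trimethyltin chloride positive control. Readout: presence/absence of truncated body, analyzed relative to DMSO.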

[10] = Tanguay_ZF_120hpf_NC_legacy: (Legacy) Oregon State University Tanguay Lab 120 Hour Post-fertilization zebrafish Assay for Notochord and Tail Malformation (AID 2283656)
Summary of the method: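 Dechorionated 5D zebrafish, 1/well from 6 hpf; static exposure to 120 hpf, 28C, sealed, dark; final DMSO 0.64% v/v. NC scored binary (present/absent); dead embryos not scored. Fit vs DMSO baseline, gain direction.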

[11] = read-out: Broad substrate specificity ATP-binding cassette transporter ABCG2 (Homo sapiens) (UniProt Q9UNQ0); test: CLD_ABCG2_6hr: CellzDirect (CLD) Gene Expression Assay for ABC Transporter (ABCG2) at 6 hours (AID 2283660)
Summary of the method: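 Primary human hepatocytes dosed daily with chemicals at multiple concentrations (0.2% DMSO vehicle), harvested 6 h after dosing. ABCG2 mRNA induction read by quantitative nuclease protection assay (qNPA) chemiluminescence; gain of signal fitted against DMSO baseline.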

[12] = Tanguay_ZF_120hpf_CIRC_legacy: (Legacy) Oregon State University Tanguay Lab 120 Hour Post-fertilization zebrafish Assay for Circulatory Malformation (AID 2283651)
Summary of the method: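 Tropical 5D wild-type embryos, dechorionated with pronase at 4 hpf, were placed singly in wells at 6 hpf and exposed statically at 28C to 120 hpf (0.64% DMSO final). Circulatory malformation was scored present/absent by brightfield microscopy.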

[13] = read-out: xenobiotic metabolism (CYP1A1), CYP1A1 (gene 1543); test: CLD_CYP1A1_6hr: CellzDirect (CLD) Gene Expression Assay for xenobiotic metabolism (CYP1A1) at 6 hours (AID 2283661);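 on AC50: potency for transcript induction above DMSO vehicle baseline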
Summary of the method: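 Primary human hepatocytes from two donors, compound versus 0.2% DMSO vehicle. CYP1A1 mRNA measured 6 h after dosing by quantitative nuclease protection assay with chemiluminescent read-out; induction fitted relative to DMSO, cytotoxicity flagged by microscopy.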

[14] = read-out: xenobiotic metabolism (CYP1A2), CYP1A2 (gene 1544); test: CLD_CYP1A2_6hr: CellzDirect (CLD) Gene Expression Assay for xenobiotic metabolism (CYP1A2) at 6 hours (AID 2283663)
Summary of the method: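 Primary human hepatocytes from two donor preparations, dosed daily with multiple concentrations in 0.2% DMSO and harvested at 6 h. CYP1A2 mRNA induction measured by chemiluminescent qNPA, gain of signal fitted against DMSO; cytotoxicity flagged morphologically.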

[15] = read-out: ABC Transporter (ABCB1), ABCB1 (gene 5243); test: CLD_ABCB1_6hr: CellzDirect (CLD) Gene Expression Assay for ABC Transporter (ABCB1) at 6 hours (AID 2283659);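 further: hits raise ABCB1 transcript above the DMSO vehicle baseline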
Summary of the method: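 Primary human hepatocytes (two donor preparations) dosed daily for two days with chemicals at multiple concentrations, 0.2% DMSO vehicle; harvested 6 h post-dose. ABCB1 mRNA induction quantified by qNPA chemiluminescence; gain-of-signal fitted versus DMSO.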

[16] = CCTE_Simmons_CellTiterGLO_HEK293T: Viability Assessment in CCTE's Assays for Thyroperoxidase (TPO) Inhibition, Simmons Lab (AID 2283665);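 on AC50: cells exposed to compound for 24 h before readout; actives reduce ATP signal below DMSO vehicle meaning cytotoxicity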
Summary of the method: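 HEK293T cells in DMEM with 1% FBS were dosed with 8 concentrations (5 nM–87.5 uM final, 0.5% DMSO) for 24 hr at 37C; ATP content was read by CellTiter-Glo luminescence, loss-of-signal versus DMSO, three biological replicates.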

[17] = read-out: kallikrein-3 (KLK3), KLK3 (gene 354); test: LTEA_HepaRG_KLK3: Life Technologies and Expression Analysis (LTEA) Assay for kallikrein-3 (KLK3) using HepaRG (AID 2283652; active means hit-call score of the fitted dose curve at least 0.9, where 1 is the maximum; inactive means score below 0.9); details: mRNA level, 48 h; actives raise or lower the signal
Summary of the method: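 Differentiated human HepaRG cells in serum-free induction medium exposed 48 h in duplicate, eight-point half-log series from 100 uM in 0.5% DMSO. KLK3 mRNA by qRT-PCR, normalised to ACTB, GAPDH, POLR2A; bidirectional fit versus DMSO.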

[18] = read-out: solute carrier (SLC22A6), SLC22A6 (gene 9356); test: LTEA_HepaRG_SLC22A6: Life Technologies and Expression Analysis (LTEA) Assay for solute carrier (SLC22A6) using HepaRG (AID 2283653; active means hit-call score of the fitted dose curve at least 0.9, where 1 is the maximum; inactive means score below 0.9); details: mRNA level, 48 h; actives raise or lower the signal
Summary of the method: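 This endpoint tracks SLC22A6 mRNA induction or suppression in human HepaRG cultures after 48 h dosing, concentrations reaching 100 uM. Values derive from bidirectional fitting against DMSO controls.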

[19] = read-out: solute carrier (SLC10A1), SLC10A1 (gene 6554); test: LTEA_HepaRG_SLC10A1: Life Technologies and Expression Analysis (LTEA) Assay for solute carrier (SLC10A1) using HepaRG (AID 2283657; active means hit-call score of the fitted dose curve at least 0.9, where 1 is the maximum; inactive means score below 0.9); details: mRNA level, 48 h; actives raise or lower the signal
Summary of the method: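 Transcript levels were measured by qRT-PCR after human HepaRG cells received test chemical for 48 hours, up to 100 uM in half-log dilutions. Values come from bidirectional concentration-response fitting relative to 0.5% DMSO vehicle.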

[20] = read-out: matrix metalloproteinase-1 (MMP1), MMP1 (gene 4312); test: LTEA_HepaRG_MMP1: Life Technologies and Expression Analysis (LTEA) Assay for matrix metalloproteinase-1 (MMP1) using HepaRG (AID 2283658; active means hit-call score of the fitted dose curve at least 0.9, where 1 is the maximum; inactive means score below 0.9); details: mRNA level, 48 h; actives raise or lower the signal
Summary of the method: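 Bidirectional concentration-response fitting relative to 0.5% DMSO gives the endpoint, derived from MMP1 mRNA levels (qRT-PCR) in human HepaRG cells treated 48 h with chemicals up to 100 uM.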

Measured: AC50

Chain of Broad substrate specificity ATP-binding cassette transporter ABCG2 (Homo sapiens) (Q9UNQ0 whole entry, looked up): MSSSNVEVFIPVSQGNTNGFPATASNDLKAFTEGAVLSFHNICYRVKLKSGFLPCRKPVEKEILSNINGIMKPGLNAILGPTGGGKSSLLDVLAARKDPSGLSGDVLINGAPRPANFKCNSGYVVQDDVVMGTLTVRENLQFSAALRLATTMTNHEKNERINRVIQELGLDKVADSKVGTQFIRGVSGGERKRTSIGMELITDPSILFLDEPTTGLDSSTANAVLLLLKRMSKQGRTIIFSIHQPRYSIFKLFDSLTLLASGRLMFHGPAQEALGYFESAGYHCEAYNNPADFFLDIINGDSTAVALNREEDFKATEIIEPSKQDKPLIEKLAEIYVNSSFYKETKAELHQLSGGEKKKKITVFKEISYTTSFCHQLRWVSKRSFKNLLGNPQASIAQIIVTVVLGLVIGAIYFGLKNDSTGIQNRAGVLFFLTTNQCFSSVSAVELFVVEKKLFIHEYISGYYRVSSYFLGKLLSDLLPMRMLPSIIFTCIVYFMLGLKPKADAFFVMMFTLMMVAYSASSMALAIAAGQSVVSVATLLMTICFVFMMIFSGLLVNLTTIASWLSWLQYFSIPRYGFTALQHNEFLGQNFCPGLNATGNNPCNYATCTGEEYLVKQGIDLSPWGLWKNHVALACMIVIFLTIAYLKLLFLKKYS

CNC(=O)ON=C(SC)C(=O)N(C)C
inactive: [1] | [2] | [3] | [4] | [5] | [6] | [7] | [8] | [9] | [10] | [11]

CNC(=O)ON=C(C)SC
inactive: [1] | [2] | [3] | [5] | [6] | [7] | [12] | [8] | [9] | [10] | [11] | [13] | [14]

Nc1nc(N)nc(NC2CC2)n1
inactive: [1] | [4] | [5] | [6] | [7] | [12] | [8] | [9] | [13]

CCCSP(=O)(OCC)SCCC
inactive: [1] | [2] | [4] | [5] | [6] | [7] | [12] | [8] | [9] | [10] | [15] | [11] | [14] | [16]
active: [13] 1.9 µM

CC(C)N(C(=O)SCC(Cl)=C(Cl)Cl)C(C)C
inactive: [1] | [2] | [3] | [4] | [5] | [7] | [12] | [8] | [9] | [10] | [15] | [11] | [13] | [14]

CCCCOC(=O)[C@@H](C)Oc1ccc(Oc2ccc(C#N)cc2F)cc1
inactive: [2] | [6] | [7] | [9] | [10] | [13] | [14]

O=[N+]([O-])c1cc(C(F)(F)F)c(Cl)c([N+](=O)[O-])c1Nc1ncc(C(F)(F)F)cc1Cl
inactive: [1] | [2] | [3] | [5] | [6] | [7] | [12] | [8] | [9]

N#CSCSC#N
inactive: [1] | [2] | [4] | [5] | [6] | [12] | [8] | [9] | [10] | [15] | [11] | [14]
active: [16] 9.47 µM

CCOP(=S)(OCC)Oc1ccc2c(C)c(Cl)c(=O)oc2c1
active: [19] 70.7 µM
inactive: [2] | [3] | [4] | [5] | [6] | [7] | [12] | [17] | [18] | [8] | [9] | [10] | [20] | [11] | [13] | [16]
